Inhibition data for 97 compounds are collected here from PubChem BioAssay AID1565 (Sanford-Burnham Center for Chemical Genomics, 2009).

The campaign covered roughly 290,000 compounds. About 3,200 (1.1%) were called active. No stated cut-off is given here; in the data, active means inhibition above about 60%; inactive means the rest. What follows is part of a selection rich in actives, with near analogues and random picks from the rest.

One may read the inhibition as the relative decrease from the control value, in per cent.

For the test, the target named is Phosphoethanolamine/phosphocholine phosphatase (Homo sapiens) (UniProt Q8TCT1). The test is described as follows: PubChem AID 1565. As to conditions: recombinant PHOSPHO1, absorbance phosphatase assay; at 13.3 µM; hits give high values.
Chain of Phosphoethanolamine/phosphocholine phosphatase (Homo sapiens) (Q8TCT1 whole entry, looked up): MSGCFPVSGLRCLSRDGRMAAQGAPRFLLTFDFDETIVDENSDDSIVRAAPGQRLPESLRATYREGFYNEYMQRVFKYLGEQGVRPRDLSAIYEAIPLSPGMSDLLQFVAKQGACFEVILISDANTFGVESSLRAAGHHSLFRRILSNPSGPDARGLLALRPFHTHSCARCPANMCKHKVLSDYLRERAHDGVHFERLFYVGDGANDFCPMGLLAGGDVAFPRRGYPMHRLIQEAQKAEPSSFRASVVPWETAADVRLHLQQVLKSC
For the compound `C/C(=N\Nc1nc(Nc2ccccc2)nc(N2CCOCC2)n1)c1cccs1`, the inhibition was 24.8% (inactive).

In the case of `Cn1cc(CN2CCC(C(O)CCc3ccccc3)CC2)c(-c2ccccc2F)n1` (configuration not stated), the inhibition is 28.2% (inactive). The value for `COc1ccccc1OCCOc1ccc(/C=C2\C(=N)N3N=C(C)SC3=NC2=O)cc1` was 19.1% (inactive); that for `Cc1ccc(NC(=O)C2CCCN2C(=O)OCc2ccccc2)cc1C` (configuration not stated) was 22.6% (inactive). The figure for `Cc1ccc(OCc2n[nH]c(=S)n2-c2ccccc2)cc1` is 60.9% (active); for `CC1=C/C(=N\OS(=O)(=O)c2ccccc2)C=CC1=O` it is -13.3% (inactive). Consider `Cc1cc(C)nc(SCC(=O)c2ccc(Cl)cc2)n1`, for which the inhibition is 27% (inactive). The value for `COc1cc(CN2CCC(n3nccc3NC(=O)CCCc3ccccc3)CC2)ccc1O` was -5% (inactive); that for `CCCC(C)c1nnc(NC(=O)C2CC(=O)N(c3ccc(OCC)cc3)C2)s1` (configuration not stated) was 36.2% (inactive); that for `O=C(CN(C(=O)c1csnn1)c1ccc(Br)cc1)NC1CCCC1` was 26.9% (inactive). Turning to `C=CCn1c(-c2ccc3[nH]c(C)c(C)c3c2)n[nH]c1=S`, the inhibition was 98.8% (active). With `COc1ccccc1C(=O)OCC(=O)NCCNC(=O)COC(=O)c1ccccc1OC`, the inhibition is 70.6% (active). The value for `Cc1ccc(C(=O)CSc2nnc(Cn3nnc4ccccc43)n2C)cc1` was -7.4% (inactive). For `Cc1cc(-c2n[nH]c(=S)n2/N=C/c2ccco2)n[nH]1`, the inhibition was -60% (inactive). The figure for `CCn1c(Cc2cccs2)nnc1SCC(=O)c1ccc(C)cc1` is 67.3% (active). In the case of `COc1cccc2cc(C(N)=O)/c(=N\NC(=O)c3ccccc3)oc12`, the inhibition was 43.7% (inactive). Regarding `O=C(CN1CCN(C(=O)C2CCCO2)CC1)Nc1c(Cl)cccc1Cl` (configuration not stated), the inhibition was 26.3% (inactive). The figure for `Cc1nnc(SCC(=O)N2CCN(c3ccccc3)CC2)n1-c1ccccc1` is 68.4% (active); for `O=S(=O)(Nc1ccc2[nH]ncc2c1)c1ccccc1Cl` it is -129% (inactive).

With `CCOC(=O)CNC(=O)CSc1nnc(COc2ccc(Cl)cc2)n1CC`, the inhibition was 95.8% (active). In the case of `Cc1cccc(NC(=O)c2sc3nc(N4CCOCC4)c4c(c3c2N)CCCC4)c1`, the inhibition is 21.8% (inactive).

As for `Cc1cccc(NC(=O)c2sc3nc4c(c(-c5ccco5)c3c2N)CCC4)c1`, the inhibition is 67.5% (active). Consider `CCCc1c(C(=O)Nc2ccc(F)cc2)cnn1-c1ccccc1`, for which the inhibition is 41.2% (inactive). The value for `Cc1ccc2nc(-c3ccc(NC(=O)c4cccnc4)cc3)oc2c1` was 30.4% (inactive). With `Cc1c(NC(=O)c2coc(=O)c(Br)c2)c(=O)n(-c2ccccc2)n1C`, the inhibition is -69.6% (inactive). Turning to `O=C(CSc1nnc(Cc2ccccc2)n1-c1ccccc1)N1CCOCC1`, the inhibition is -9.6% (inactive). The figure for `Cc1cccc(-n2nc3c(c2NC(=O)c2cc4ccccc4o2)CS(=O)(=O)C3)c1` is 12.5% (inactive). The figure for `COC(=O)c1sc(N)c(C(=O)OC)c1COC(=O)CNS(=O)(=O)c1ccc(C)cc1` is 1.7% (inactive); for `O=C(c1cccc([N+](=O)[O-])c1)N1CCN(Cc2ccccc2)CC1` it is 18.4% (inactive); for `O=C(COc1ccc(Cl)cc1Cl)N/N=C/c1ccccn1` it is 61% (active). The figure for `CCCCNC(=O)CSc1nnc(-c2ccco2)n1C` is 4.7% (inactive). For `CC(=O)Nc1ccc(N2C(=O)CC(Sc3nccc(C)n3)C2=O)cc1` (configuration not stated), the inhibition is 19.2% (inactive). The value for `CC(=O)Oc1ccc2c(=O)oc(-c3ccc([N+](=O)[O-])cc3)nc2c1` was 35.6% (inactive); that for `Cc1ccc(NC(=O)CCNS(=O)(=O)c2ccc3c(c2)oc(=O)n3C)cc1C` was -21.8% (inactive).

As for `S=c1[nH]nc(COc2ccccc2)n1-c1ccccc1`, the inhibition is -11.2% (inactive). For the compound `C=CCn1c(SCn2nnc3ccccc3c2=O)nnc1-c1ccc(Cl)cc1`, the inhibition is 94.8% (active). The figure for `CCC(NC(=O)c1cc(COc2ccc(F)c(F)c2)on1)c1ccncc1` (configuration not stated) is 21.8% (inactive).

As for `CCOc1cc(N2CCOCC2)c(OCC)cc1NC(=O)COc1cccc2cccnc12`, the inhibition is 23.3% (inactive). Regarding `CCN(CC(=O)NCc1cccs1)C(=O)c1cccc(S(=O)(=O)Nc2ccccc2OC)c1`, the inhibition was 60.6% (active).

As to `Cn1c(=O)c2c(nc(NCCNC(=O)c3ccco3)n2Cc2ccccc2F)n(C)c1=O`, the inhibition was 26.1% (inactive).

On to `Cc1nnc(SCC(=O)NNC(=O)c2ccc(Cl)cc2)n1CC1CCCO1` (configuration not stated), for which the inhibition is 14.8% (inactive). As to `COc1cccc(CNS(=O)(=O)c2cc3c(cc2C)n(C)c(=O)c(=O)n3C)c1`, the inhibition was -3.5% (inactive). In the case of `Cc1ccc(Nc2nc(-c3sc(NC(=O)c4ccccc4)nc3C)cs2)cc1`, the inhibition is 37.9% (inactive). The figure for `CCn1cc(CCC(=O)NCc2ccc(F)cc2)c2ccccc21` is 38.1% (inactive). The figure for `O=C(CNC(=O)c1ccc(-c2ccccc2)cc1)OCc1ccc(Cl)cc1` is 9.5% (inactive); for `O=C(COc1ccc(Cl)cc1Cl)NCCCNC(=O)c1cnccn1` it is 44.9% (inactive). The value for `O=C(CCN1C(=O)C2C3CCC(C3)C2C1=O)Nc1ccc(Cl)cc1Cl` (configuration not stated) was 26.6% (inactive). `O=C1CCC(C(=O)N2CCC(O)(c3ccccc3)CC2)CN1CCc1ccccc1` (configuration not stated): the inhibition was 51.4% (inactive). In the case of `CC(NC(=O)c1ccccc1C(=O)O)c1ccc(-n2ccnc2)cc1` (configuration not stated), the inhibition is 8.3% (inactive). The value for `Cc1cccc(N(C)C(=O)c2cc(S(=O)(=O)N3CCCCC3)c[nH]2)c1` was 25.4% (inactive); that for `O=C(O)CSCC(=O)Nc1cccc(C(F)(F)F)c1` was 61.5% (active). As for `Cc1ccc(N2CCN(c3ccc([N+](=O)[O-])cn3)CC2)c(C)c1`, the inhibition is 19.7% (inactive). On to `Cc1ccc(OCCCC(=O)NC(C)c2ccccc2)c(C)c1` (configuration not stated), for which the inhibition is 48.4% (inactive). The figure for `NC(=O)COc1ccc2c3c(c(=O)oc2c1)CCCCC3` is 18% (inactive); for `O=C(CSc1nnc(-c2cnccn2)n1Cc1ccco1)c1ccc(Cl)c(Cl)c1` it is 85.4% (active); for `Cc1cccnc1NC(=O)c1cccc(S(=O)(=O)N2CCN(c3ccc(F)cc3)CC2)c1` it is 27% (inactive). The value for `CCN(c1cccc(C)c1)S(=O)(=O)c1ccc(-c2coc(C)n2)cc1` was -0.1% (inactive); that for `Cc1cc(OCc2cc(C(=O)NCc3cc(C(C)C)no3)no2)cc(C)c1Cl` was 22.6% (inactive). For the compound `COc1ccc(OC)c(NC(=O)Cc2cccs2)c1`, the inhibition is 3.8% (inactive). On to `COc1cc2c(cc1OC)C(/C=C/c1ccco1)=NCC2`, for which the inhibition was 5.3% (inactive).

Regarding `O=C(c1ccccc1)N1CCC(CC2CC(c3ccc(Cl)cc3)=NO2)(C(=O)NCC2CCCCC2)CC1` (configuration not stated), the inhibition is -1.7% (inactive). The value for `CSc1ncccc1C(=O)NCc1ccccc1Cl` was 44.9% (inactive); that for `CCc1cc(-c2n[nH]c(=S)n2CC(C)C)cs1` was -17% (inactive). Consider `O=C(Nc1ccc(C2CC2(Cl)Cl)cc1)c1cccc([N+](=O)[O-])c1` (configuration not stated), for which the inhibition was -31.5% (inactive). The figure for `O=C(CSc1nc(C2CC2)nc2ccccc12)Nc1cccc(O)c1` is 15.1% (inactive); for `Cc1ccc(S(=O)(=O)c2nnn3c2nc(N2CCN(c4ccccn4)CC2)c2ccccc23)cc1` it is 14.6% (inactive); for `CCCc1ccc(OCC(=O)NNC(=S)NC(=O)c2ccco2)cc1` it is 96.9% (active). The figure for `COc1cc(/C=N/O)ccc1OCc1ccc([N+](=O)[O-])cc1` is 5.6% (inactive). The figure for `Cc1ccc(-c2cc(N)on2)cc1` is 1.1% (inactive). Consider `CCOC(=O)Cc1csc(SCc2cc(=O)oc3cc(O)ccc23)n1`, for which the inhibition was -13.2% (inactive). The value for `Cc1cc(NC(=O)Nc2c[nH]c(=O)[nH]c2=O)ccc1Br` was 32.6% (inactive).

With `COc1ccccc1NC(=O)C1CCCN1S(=O)(=O)c1ccc(Cl)cc1` (configuration not stated), the inhibition was 0% (inactive).

As to `COc1cc2[nH]c(=S)n(Cc3ccc(C)o3)c(=O)c2cc1OC`, the inhibition is 69.6% (active). Regarding `CC(=O)c1ccc(N2CCN(C(=O)CCNC(=O)Cn3ccc4ccccc4c3=O)CC2)cc1`, the inhibition was 39.1% (inactive). For `Brc1ccc(-c2nnc(-c3ccccc3)o2)o1`, the inhibition was -10.5% (inactive). Turning to `Oc1ccccc1-c1cc(-c2ccc(Cl)cc2)n[nH]1`, the inhibition is 19.7% (inactive). The figure for `CCCCCn1c(=O)[nH]c2cc(C(=O)NCCCN3CCCCC3C)ccc2c1=O` (configuration not stated) is 26.1% (inactive); for `CC(C)Cc1nnc(NC(=O)CN2C(=O)NC3(CCCCC3)C2=O)s1` it is 24% (inactive); for `COc1ccc(CCNC(=O)CN(C)S(=O)(=O)c2ccc3nc(C)sc3c2)cc1OC` it is 3.8% (inactive). As to `O=C(Nc1nccs1)C1CCCN1S(=O)(=O)c1cccc2cccnc12` (configuration not stated), the inhibition is 2.7% (inactive). Turning to `CC1CCCCC1NC(=O)/C(C#N)=C/C=C/c1ccccc1[N+](=O)[O-]` (configuration not stated), the inhibition was -11.2% (inactive).

Take `Cc1ccccc1OCC(=O)NNC(=O)c1cc(S(=O)(=O)N(C)C)ccc1N1CCCC1`: the inhibition is 33.4% (inactive). The figure for `O=C(NC1CC1)c1ccc2c(c1)NC(=O)c1ccccc1S2` is 0.7% (inactive); for `Cn1c(-c2sc3cc(C(F)(F)F)cnc3c2-c2ccccc2)n[nH]c1=S` it is 96.2% (active); for `Cc1ccc(CNC(=O)C2(C(F)(F)F)C/C(=C\Cc3ccccc3)CCCO2)o1` (configuration not stated) it is -1.7% (inactive).

On to `CCOC(=O)N1CCN(CCC(=O)Nc2ccccc2)CC1`, for which the inhibition is 44.4% (inactive).

With `COCCOC(=O)c1sc(=S)n(CCOC)c1N`, the inhibition is 76.4% (active). Regarding `CCN(CC(=O)NCc1cccs1)C(=O)c1ccccc1F`, the inhibition was 16.3% (inactive). In the case of `CCOC(=O)c1cc(C(=O)Nc2ccc(S(=O)(=O)Nc3ccc(OC)cc3)cc2)nn1C`, the inhibition is 28.7% (inactive). The figure for `COc1ccc(C(=O)CSc2nnc(COc3ccccc3)n2Cc2ccco2)cc1` is 91.7% (active); for `Cc1cc(Cl)c2oc(C(=O)N(C)C(C)c3ccccn3)c(C)c2c1` (configuration not stated) it is 18.5% (inactive). The value for `Cc1sc2ncn(CC(=O)NCCCC(=O)NCc3ccc(F)cc3)c(=O)c2c1C` was 31.9% (inactive); that for `CN(CCc1ccccn1)C(=O)c1ccc(OC2CCN(Cc3ccccn3)CC2)cc1` was 17% (inactive).

On to `Cc1ccc(S(=O)(=O)N2CCN(C(=O)N3CCOCC3)CC2)c(C)c1`, for which the inhibition was -7.3% (inactive). With `COc1ccc(OCc2n[nH]c(=S)n2N)cc1`, the inhibition is 70.9% (active). Consider `COc1cc(/C=C2\SC(=S)N(Nc3ncc(C(F)(F)F)cc3Cl)C2=O)cc(OC)c1OC`, for which the inhibition was 71.2% (active). In the case of `CC(C)[C@@H]1COC(c2cccc(C3=N[C@H](C(C)C)CO3)c2)=N1`, the inhibition was -1.7% (inactive).
